HTT cytoprotect: qHTS Multiplex Assay to Identify Dual Action Probes in a Cell Model of Huntington: Cytoprotection (ATP); Potency, µM (highest dose often 56.4 µM), without a hit: cytoprotection (ATP increase), usual class: activators; 0.14% of 230,000 active; PC12 HTT-Q103 induced, cytoprotection, ATP luminescence, 40 h; also: potency is read from the fitted curve at half-maximal effect; % of control where 0% means no effect; nearly all actives have a fitted effect of over 45% in size
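Rat PC12, Q103 Htt exon1-GFP fusion, ecdysone promoter; tebufenozide inducer 100 nM final; compound titration; qHTS, 1500 cells/well; ATPlite luminescent read.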
PNC assembly inh: High Content Assay for Compounds that inhibit the Assembly of the Perinucleolar Compartment; PC3M PTB-GFP, PNC prevalence imaging, 16 h; stronger effect = lower value; activity change (PNC), negative = inhibition, % at 10 µM; 3.1% of 140,000 active;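 active = readout at or below -70, meaning at least 70% loss of cells showing the perinucleolar compartment, a nuclear body marking cancer cells; inconclusive = readout between -30 and a set limit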;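 also: plate controls were DMSO wells for no effect and camptothecin positive control wells for full effect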
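Read-out is percentage of cells bearing a perinucleolar compartment, from automated 20x imaging of fixed, Hoechst-stained PC3M PTB-GFP cells. Cells were seeded 4 h, then exposed 16 h to compound (23 nl of library stock) in duplicate plates.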
CBFb RUNX1 block: qHTS Assay for Compounds Blocking the Interaction Between CBF-beta and RUNX1 for the Treatment of Acute Myeloid Leukemia; Runt-related transcription factor 1 (Homo sapiens) + Core-binding factor subunit beta …; AlphaScreen CBFb-His/RUNX1-biotin binding, biochemical; Potency, µM (series often up to 59.8 µM), inactives show at the top dose activity, negative = inhibition, hits mostly inhibitors; 230,000 tested, under 10 active; AID 1477, 2009; also: % of control where 0% means no effect
Target sequence (Q01196 whole entry, looked up): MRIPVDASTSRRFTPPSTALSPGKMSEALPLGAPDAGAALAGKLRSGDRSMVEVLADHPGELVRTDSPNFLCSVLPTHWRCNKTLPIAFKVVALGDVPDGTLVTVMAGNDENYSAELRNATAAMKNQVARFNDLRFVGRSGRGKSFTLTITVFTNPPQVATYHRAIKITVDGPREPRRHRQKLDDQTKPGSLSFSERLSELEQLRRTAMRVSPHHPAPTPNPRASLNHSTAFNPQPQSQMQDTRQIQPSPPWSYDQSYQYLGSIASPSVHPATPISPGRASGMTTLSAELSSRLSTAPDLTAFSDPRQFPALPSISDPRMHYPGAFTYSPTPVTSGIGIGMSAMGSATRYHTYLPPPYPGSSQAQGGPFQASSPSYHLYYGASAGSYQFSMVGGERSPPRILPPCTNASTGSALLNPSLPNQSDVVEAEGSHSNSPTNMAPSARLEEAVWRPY
Target sequence (Q13951 whole entry, looked up): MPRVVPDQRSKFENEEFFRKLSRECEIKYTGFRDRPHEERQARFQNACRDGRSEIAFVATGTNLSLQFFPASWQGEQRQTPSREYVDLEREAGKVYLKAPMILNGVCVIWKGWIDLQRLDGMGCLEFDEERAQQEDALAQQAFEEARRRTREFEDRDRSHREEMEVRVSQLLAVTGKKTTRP
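CBFb-His/RUNX1-biotin, 30 nM each, preincubated 20 min RT; compound 15 min RT; Ni + streptavidin beads 50 ng each, 90 min RT; AlphaScreen read.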
HttQ103 aggreg: qHTS Multiplex Assay to Identify Dual Action Probes in a Cell Model of Huntington: Aggregate Formation (GFP). PC12 HttQ103-GFP aggregates, Acumen cytometry, 40 h. Potency, µM (top dose mostly 46.1 µM), for the others: at the top dose activity change, negative = inhibition, most hits filed as inhibitors. 1.1% of 220,000 active; also: potency is read from the fitted curve at half-maximal effect; % is scaled to controls: 0 for no effect and ±100 for the full control effect; nearly all actives have a fitted effect of over 60% in size
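Inducible Q103 Huntingtin exon 1–GFP PC12 line, 1500 cells/well in phenol red free DMEM with 5% equine and 5% calf serum. Tebufenozide 100 nM induced expression; compounds titrated; aggregates quantified by cytometry.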
ALDH1A1 block: qHTS Assay for Inhibitors of Aldehyde Dehydrogenase 1 (ALDH1A1); Aldehyde dehydrogenase 1A1 (Homo sapiens), P00352; AID 1030, 2008; 7.3% of 220,000 active; Potency, µM (titrated, usually from 75.3 µM), for the others: top-dose activity, negative = inhibition, actives largely listed as inhibitors; Purified ALDH1A1, NADH fluorescence, propionaldehyde substrate; active = well fitted inhibition curve with a large enough effect, not every such curve was filed as active; inconclusive = small, poorly fitted or top-dose-only effect, or another doubt; inactive = no such curve, though single readings can be large or run the other way;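 also: potency is read from the fitted curve at half-maximal effect; plate controls were no enzyme wells and a reference inhibitor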
HPGD block: qHTS Assay for Inhibitors of HPGD (15-Hydroxyprostaglandin Dehydrogenase); 15-hydroxyprostaglandin dehydrogenase [NAD(+)] (Homo sapiens), P15428; purified HPGD, NADH fluorescence kinetic, PGE2 substrate; Potency, µM, without a hit: at the highest dose activity change, negative = inhibition, actives largely listed as inhibitors; AID 894, 2007; 4.3% of 150,000 active; active = well fitted inhibition curve with a large enough effect, not every such curve was filed as active; inconclusive = small, poorly fitted or top-dose-only effect, or another doubt; inactive = no such curve, though single readings can be large or run the other way; also: potency is read from the fitted curve at half-maximal effect; % is scaled to controls: 0 for no effect and ±100 for the full control effect
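20 nM HPGD preincubated 15 min at room temperature with compound in 50 mM Tris-HCl pH 8, 0.01% Tween 20. Started with 1 mM NAD+ and 30 uM prostaglandin E2; NADH fluorescence (360/450 nm) read 5 times over 30-s intervals, last minus first.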
* hit, by the source's call; [ ] = remark or other dose. Sampled rows, rich in hits. Any-hit rate of the full collection: about 11%. Unless noted, calls follow the shape of the dose curve; as a rule, active = well fitted curve in the direction sought with a large enough effect; inconclusive = small, poorly fitted or top-dose-only effect, or another doubt; inactive = no such curve, though single readings can be large; an effect the other way counts as inactive or inconclusive.

Screening Nc1nc(SCCc2ccccc2)c2[nH]cnc2n1 returned HTT cytoprotect 12%[10 µM], ALDH1A1 block inconclusive and HPGD block inconclusive.
`Cn1c(SCC(=O)N2CCOCC2)nnc1-c1cccc(NC(=O)c2ccccc2F)c1` gave HTT cytoprotect -13%, PNC assembly inh 25, CBFb RUNX1 block 3%, HttQ103 aggreg -4%, ALDH1A1 block 25µM* and HPGD block -15%.
`CCn1c(COc2cccc(C)c2C)nnc1SCC(=O)N1CCN(c2ccc(OC)cc2)CC1` gave HTT cytoprotect 5%, PNC assembly inh -3, CBFb RUNX1 block -9%, HttQ103 aggreg -18%, ALDH1A1 block -9% and HPGD block -7%.
`Cc1nnc(SCC(=O)Nc2sc3c(c2C#N)CCCCC3)n1N` gave HTT cytoprotect -9%, PNC assembly inh 23, CBFb RUNX1 block -1%, HttQ103 aggreg 10%, ALDH1A1 block 22µM* and HPGD block -7%.
O=C(COc1ccccc1)NCC(=O)N/N=C/c1ccccc1 was read as HTT cytoprotect -20%[10 µM], PNC assembly inh 21, CBFb RUNX1 block 8%, HttQ103 aggreg 6%, ALDH1A1 block 0% and HPGD block -2%.
`CC(C)N1C(=O)S/C(=C/c2ccc(Sc3nc4ccccc4[nH]3)o2)C1=O` gave HTT cytoprotect 14%[10 µM], PNC assembly inh inconclusive, CBFb RUNX1 block -2%, HttQ103 aggreg inconclusive, ALDH1A1 block 7.1µM* and HPGD block -27%.
O=C(COC(=O)Cc1ccccc1[N+](=O)[O-])NCc1ccc(F)cc1 was read as HTT cytoprotect 6%[1.9 µM], PNC assembly inh 54, CBFb RUNX1 block 2%, HttQ103 aggreg -2%, ALDH1A1 block -8% and HPGD block -11%.
`NCCNc1cccc2ccccc12` gave HTT cytoprotect 18%, CBFb RUNX1 block inconclusive, HttQ103 aggreg 8%, ALDH1A1 block inconclusive and HPGD block -10%.
COc1ccc(C(=O)N2CCCC(CCC(=O)NCc3ccc(F)c(F)c3)C2)o1 (stereo not drawn) was read as HTT cytoprotect -25%[10 µM], CBFb RUNX1 block -12%, HttQ103 aggreg -6%[9.22 µM] and ALDH1A1 block 16µM*.
`Cc1cc(Cl)ccc1OCCCC(=O)N1CCOCC1` gave HTT cytoprotect -10%, PNC assembly inh inconclusive, CBFb RUNX1 block -2%, HttQ103 aggreg -6%, ALDH1A1 block -7% and HPGD block -15%.
Screening O=c1c(Br)c(Br)cnn1-c1ccccc1 returned HTT cytoprotect -97%[10 µM], CBFb RUNX1 block 2%, HttQ103 aggreg 5.6µM* and ALDH1A1 block 7.1µM*.
For C#Cc1ccc(C(=O)Nc2ccc(N3CCC(C)CC3)c(C(N)=O)c2)cc1 the results were CBFb RUNX1 block 5%, HttQ103 aggreg 22% and ALDH1A1 block inconclusive.
Screening C=CC1=C[C@@H](O)C2OC2C12OCCCO2 (stereo partly drawn) returned HTT cytoprotect -3%[10 µM], CBFb RUNX1 block inconclusive and ALDH1A1 block 1%[13.5 µM].
For COC(=O)N1CCC2(CCCN(Cc3nccs3)C2)CC1 the results were HTT cytoprotect inconclusive, ALDH1A1 block -2% and HPGD block -2%.
Screening Cc1cc(-c2ccccc2)nc(N2CCC(C(=O)NC(C)C)CC2)n1 returned HTT cytoprotect -19%[10 µM], PNC assembly inh -100*, CBFb RUNX1 block 6%, HttQ103 aggreg 5%, ALDH1A1 block 1% and HPGD block inconclusive.
For COC(=O)CN1C(=O)C(O)(CC(=O)c2ccc(Br)cc2)c2ccccc21 (stereo not drawn) the results were HTT cytoprotect -21%, PNC assembly inh -8, CBFb RUNX1 block 1%, HttQ103 aggreg 1%, ALDH1A1 block 0.35µM* and HPGD block -4%.
`Cc1nn(C)c(C)c1/C=C/C(=O)O` gave HTT cytoprotect 11µM*, CBFb RUNX1 block 2%, HttQ103 aggreg 13% and ALDH1A1 block 17%.
For CCCN(CCC)C(=O)CC(c1ccc(F)cc1)c1ccco1 (stereo not drawn) the results were HTT cytoprotect -4%, PNC assembly inh 24, CBFb RUNX1 block -1%, HttQ103 aggreg inconclusive, ALDH1A1 block inconclusive and HPGD block 1%.
`C=CCn1c(SCC(=O)NCc2ccco2)nnc1-c1ccc2ccccc2n1` gave HTT cytoprotect -10%, PNC assembly inh 15, CBFb RUNX1 block -6%, HttQ103 aggreg 18%, ALDH1A1 block inconclusive and HPGD block 16µM*.
Cc1ccccc1-c1nc2sc3c(c2c(=O)n1N)CCCC3 was read as HTT cytoprotect -7%, PNC assembly inh inconclusive, CBFb RUNX1 block 3%, HttQ103 aggreg -19%[9.22 µM], ALDH1A1 block inconclusive and HPGD block 25µM*.
NC(=O)/C(=N\OC(=O)c1ccco1)c1nc(-c2ccc(Br)cc2)cs1 was read as HTT cytoprotect 25%, PNC assembly inh 3, CBFb RUNX1 block -9%, HttQ103 aggreg inconclusive, ALDH1A1 block 13µM* and HPGD block 13µM*.
Screening Cc1nn(C)c(C)c1NC(=O)CSc1nc(Cc2ccccc2)nc2c1cnn2-c1ccccc1 returned HTT cytoprotect -10%[10 µM].
Screening COc1ccc(NC(=S)NC2CCN(Cc3ccccc3)CC2)cc1OC returned HTT cytoprotect inconclusive, CBFb RUNX1 block 6%, HttQ103 aggreg -14% and ALDH1A1 block 1%.
`CN(C(=O)c1ccccc1Cl)C1CCCCC1` gave HTT cytoprotect -8%, PNC assembly inh inconclusive, CBFb RUNX1 block 10%, HttQ103 aggreg 10%, ALDH1A1 block 1% and HPGD block 28µM*.
Screening COC(=O)c1ccc(NC(=O)CN2C(=O)CCC2=O)cc1 returned HTT cytoprotect -11%[10 µM], PNC assembly inh 14, CBFb RUNX1 block 5%, HttQ103 aggreg -7%[9.22 µM], ALDH1A1 block inconclusive and HPGD block 32µM*.
`COC(=O)[C@@]1(Cc2ccc(OC)cc2)[C@H]2c3cc(C(=O)N(C)C)n(Cc4ccc(C(F)(F)F)nc4)c3C[C@H]2CN1C(=O)c1ccccc1` gave HTT cytoprotect -62%, CBFb RUNX1 block 24%, ALDH1A1 block -17% and HPGD block -5%.
`c1ccc(OCc2nnc3sc(C4COc5ccccc5O4)nn23)cc1` (stereo not drawn) gave HTT cytoprotect -25%, PNC assembly inh 3, CBFb RUNX1 block -14%, HttQ103 aggreg -10%, ALDH1A1 block 10µM* and HPGD block 7.1µM*.
For CCn1c(SCC(=O)NNC(=S)Nc2ccccc2)nnc1-c1ccc(Cl)cc1 the results were HTT cytoprotect 15%[10 µM], PNC assembly inh inconclusive, CBFb RUNX1 block -3%, HttQ103 aggreg 0%, ALDH1A1 block -3% and HPGD block -8%.
CC(C)CN1CCc2nc(-c3ccccc3)c3c(c2CC1)COC(C)C3 (stereo not drawn) was read as HTT cytoprotect 1%[10 µM], CBFb RUNX1 block -3%[13.1 µM] and ALDH1A1 block 9%[13.5 µM].
